From PubChem BioAssay AID743325 (National Center for Advancing Translational Sciences (NCATS), 2014) come the findings set out here.

Calls of active or inactive are those of the source. Calls come from the whole dose curve.

This assay is described as follows: qHTS profiling of Chloroquine Analogs as inhibitors of Plasmodium falciparum (3D7) proliferation. Particulars: activity change, negative = inhibition: at 28.7 µM (top of the series) unless noted. An excerpt:
Plasmodium falciparum is a virulent malarial parasite that kills 1-2 million people worldwide each year. Transmitted by mosquitoes, the sporozoite form of the parasite enters the blood stream to infect hepatocytes, where they become merozoites that infect red blood cells (erythrocytes). Within erythrocytes, merozoites begin a […] cycle of growth and division, after which the parasite is released to infect new red blood cells. Gametocytes, which form within erythrocytes as well, circulate in the bloodstream and are ingested by the mosquito, thereby completing the life cycle. To profile malarial isolates for differential chemical responses and to identify inhibitors of malarial growth, an assay that measures P. falciparum growth and replication within erythrocytes was employed. This assay uses a DNA binding fluorescent dye (SYBR Green) to detect parasite DNA following cell lysis. Because mature erythrocytes lack DNA, only Plasmodium-derived DNA is detected.
The SYBR Green viability assay was adapted from a method described previously (Plouffe et al., 2008). For screening 3 ul culture medium was dispensed into 1536 well black clear bottom plates (Aurora Biotechnologies) using a Multidrop Combi (Thermo Fisher Scientific Inc.), 23 nL compounds in DMSO were added by a pin tool (Kalypsys), and 5 ul of erythrocytes infected with P. falciparum (0.3% parasitemia, 2.5% hematocrit final concentration) were added. The plates were incubated at 37 C in a humidified incubator in 5% CO2 for 72 h, and 2 ul lysis buffer (20 mM Tris HCl, 10 mM EDTA, 0.16% saponin, 1.6% triton X, 10X SYBR Green I supplied as 10,000X […] by Invitrogen) was added to each well. The plates were mixed for 25 sec with gentle shaking and incubated overnight at room temperature in the dark. The following morning, fluorescence intensity at 485(14) nm excitation and 535(25) nm emission wavelengths was measured on an EnVision (Perkin Elmer) plate reader. Plate reads were normalized relative to the control inhibitor (0.29 uM artemisinin) and vehicle (DMSO) wells present on each plate and then corrected by an algorithm using vehicle-only control plates at the beginning and end of the compound plate stack.
(In general: qHTS replaces the single test concentration by a dilution series.)
`CN([C@@H](Cc1ccc(OS(=O)(=O)c2cccc3cnccc23)cc1)C(=O)N1CCN(c2ccccc2)CC1)S(=O)(=O)c1cccc2cnccc12`: the Potency is 237 nM (active).

As for `CC(=O)O[C@@]12CO[C@@H]1C[C@H](O)[C@@]1(C)C(=O)[C@H](O)C3=C(C)[C@@H](OC(=O)[C@H](O)[C@@H](NC(=O)OC(C)(C)C)c4ccccc4)C[C@@](O)([C@@H](OC(=O)c4ccccc4)[C@H]21)C3(C)C`, the “activity change, negative = inhibition” value is 177% (inactive).

With `Clc1ccc(COC(Cn2ccnc2)c2ccc(Cl)cc2Cl)c(Cl)c1` (configuration not stated), the activity change, negative = inhibition is -97.6% [at 14.2 µM].

For `C[C@@H]1[C@@H](C(=O)C[C@H]2O[C@@H]3O[C@]4(C)CC[C@@H]5[C@H](C)CC[C@@H]([C@H]2C)[C@@]35OO4)O[C@@H]2O[C@]3(C)CC[C@H]4[C@H](C)CC[C@@H]1[C@@]24OO3`, the Potency was 1.7 nM (active).

As to `CN1CCN(CCCN2c3ccccc3Sc3ccc(S(=O)(=O)N(C)C)cc32)CC1`, the Potency was 716 nM (active).

In the case of `Oc1cc(Cl)ccc1Oc1ccc(Cl)cc1Cl`, the Potency was 1880 nM (active).

For `CN1CC[C@H](CN2c3ccccc3Sc3ccccc32)C1`, the “activity change, negative = inhibition” value was -79.7% (inactive).

On to `C[C@H](N)CN1CCc2ccc(Br)cc21`, for which the Potency is 1680 nM (active).

`CC[C@@H](C)[C@H]1O[C@]2(CC[C@H]1C)C[C@@H]1C[C@@H](CC=C(C)[C@@H](O[C@H]3C[C@H](OC)[C@@H](O[C@H]4C[C@H](OC)[C@@H](O)[C@H](C)O4)[C@H](C)O3)[C@@H](C)C=CC=C3CO[C@@H]4[C@H](O)C(C)=C[C@@H](C(=O)O1)[C@]34O)O2`: the activity change, negative = inhibition was -99.9%.

Turning to `COc1cccc(CCc2ccccc2OCC(CN(C)C)OC(=O)CCC(=O)O)c1` (configuration not stated), the Potency was 2980 nM (active).

As to `OB1OCc2cc(F)ccc21`, the “activity change, negative = inhibition” value was 198% (inactive).

Consider `C=CCON=C(C[C@H]1O[C@@H]2O[C@]3(C)CC[C@@H]4[C@H](C)CC[C@@H]([C@H]1C)[C@@]24OO3)[C@H]1O[C@@H]2O[C@]3(C)CC[C@H]4[C@H](C)CC[C@@H]([C@@H]1C)[C@@]24OO3`, for which the activity change, negative = inhibition was -102%.

On to `CCCCN(CCCC)CC(O)c1cc(Cl)cc2c1-c1ccc(Cl)cc1C2=Cc1ccc(Cl)cc1` (configuration not stated), for which the activity change, negative = inhibition was -97.1%.

For `CCCC[C@@H]1C[C@@H](C(=O)NC([C@H](C)Cl)[C@H]2O[C@H](S)[C@H](O)[C@@H](O)[C@@H]2O)N(C)C1` (some centres not stated), the “activity change, negative = inhibition” value is -71.5% (inactive).

As for `CC(C)(C)c1cc(O)c(CN)c(C(C)(C)C)c1`, the Potency is 168 nM (active).

For the compound `CCCCN(CCCC)CCC(O)c1cc2c(Cl)cc(Cl)cc2c2cc(C(F)(F)F)ccc12` (configuration not stated), the Potency was 5.1 nM (active).

In the case of `COC(=O)C1C2CC3c4[nH]c5cc(OC)ccc5c4CCN3CC2CC(OC(=O)c2cc(OC)c(OC)c(OC)c2)C1OC` (configuration not stated), the activity change, negative = inhibition was -101% [at 57.5 µM].

Take `CNCCC(Oc1ccccc1OC)c1ccccc1` (configuration not stated): the activity change, negative = inhibition is -93.6%.

For the compound `O=C1C(=O)c2ccccc2C(O)=C1C1CCC(c2ccc(Cl)cc2)CC1` (configuration not stated), the Potency is 0.7 nM (active).

In the case of `C[C@@H]1Cc2c([nH]c3cc(Cl)c(F)cc23)[C@]2(N1)C(=O)Nc1ccc(Cl)cc12`, the activity change, negative = inhibition was -101%.

As to `Cc1nc2c(C#N)cccc2n1-c1ccc(C(=O)NC2CC2)s1`, the activity change, negative = inhibition is -100%.

Consider `C[C@@H]1[C@@H](CC(C[C@H]2O[C@@H]3O[C@]4(C)CC[C@@H]5[C@H](C)CC[C@@H]([C@H]2C)[C@@]35OO4)C[S+](=O)([O-])c2ccc(COC(=O)N(C)C)cc2)O[C@@H]2O[C@]3(C)CC[C@H]4[C@H](C)CC[C@@H]1[C@@]24OO3` (some centres not stated), for which the “activity change, negative = inhibition” value is 188% (inactive).

Regarding `C[C@@H]1CCC2[C@@H](C)[C@@H](O)O[C@@H]3O[C@@]4(C)CC[C@@H]1[C@@]23OO4` (some centres not stated), the activity change, negative = inhibition was -101%.

Regarding `CCc1nc(N)nc(N)c1-c1ccc(Cl)cc1`, the activity change, negative = inhibition was -98.9%.

In the case of `COc1cc(C=CC(=O)CC(=O)C=Cc2ccc(O)c(OC)c2)ccc1O`, the Potency was 8410 nM (active).

For the compound `CC1=CC(=O)c2ccccc2C1=O`, the “activity change, negative = inhibition” value was 205% (inactive).

With `C[C@H]1[C@@H](CCC(=O)Nc2ccc(F)cc2)O[C@@H]2O[C@]3(C)CC[C@@H]4[C@H](C)CC[C@@H]1[C@@]24OO3`, the activity change, negative = inhibition is -100%.

For the compound `C[C@H]1Cc2c([nH]c3cc(Cl)c(F)cc23)[C@@]2(N1)C(=O)Nc1ccc(Cl)cc12`, the activity change, negative = inhibition is -101%.

For `COc1ccc2nc3cc(Cl)ccc3c(Nc3cc(CN4CCCC4)c(O)c(CN4CCCC4)c3)c2n1`, the activity change, negative = inhibition is -101%.

`Cc1cccc(C)c1OCC(=O)N[C@@H](Cc1ccccc1)[C@@H](O)C[C@H](Cc1ccccc1)NC(=O)[C@H](C(C)C)N1CCCNC1=O`: the activity change, negative = inhibition is -99.8%.

Turning to `CCOc1ccccc1O[C@H](c1ccccc1)[C@H]1CNCCO1`, the “activity change, negative = inhibition” value was 192% (inactive).

Take `O[C@H](c1cc(C(F)(F)F)nc2c(C(F)(F)F)cccc12)[C@H]1CCCCN1`: the “activity change, negative = inhibition” value is 193% [at 14.2 µM] (inactive).

As for `O=C(O)c1cn(C2CC2)c2cc(N3CCNCC3)c(F)cc2c1=O`, the “activity change, negative = inhibition” value is -11.8% (inactive).

Consider `CCc1ccc(OCc2ccccc2C(=O)Nc2ccc3nc(C)cc(N)c3c2)cc1`, for which the activity change, negative = inhibition is -101%.

As to `Cc1oncc1C(=O)Nc1ccc(C(F)(F)F)cc1`, the “activity change, negative = inhibition” value is 171% (inactive).

Take `CN(C)c1ccc2nc3ccc(=[N+](C)C)cc-3sc2c1`: the Potency is 4.3 nM (active).

Regarding `O=C(C[C@@H]1NCCC[C@@H]1O)Cn1cnc2ccccc2c1=O`, the Potency was 2.7 nM (active).
